Results filed as inconclusive are left out. Calls of active or inactive are those of the source. The calls were made as follows, unless noted: active = hit-call score of the fitted dose curve at least 0.9, where 1 is the maximum; inactive = score below 0.9.

Drawing on PubChem BioAssay (EPA / NIEHS), this text covers AC50 and outcome for seven compounds.

Read-out in assay [1]: Monocyte Chemoattractant Protein-1 (MCP1), CCL2 (gene 6347)
Put plainly: BSK_LPS_MCP1: BioMAP Diversity Plus: LPS Assay for Monocyte Chemoattractant Protein-1 (MCP1) Biomarker Activity (AID 2283081).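 As to AC50: co-culture stimulated with LPS; secreted MCP-1 protein quantified by ELISA in culture supernatant.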 Particulars: primary human HUVEC with PBMC; actives raise or lower the signal. Put shortly: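 Values derive from bidirectional fitting against DMSO of ELISA-measured MCP-1 in a human primary endothelial and mononuclear cell co-culture, 24 h after chemical addition under LPS activation.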

A short description of assay [2]: BSK_LPS_PGE2: BioMAP Diversity Plus: LPS Assay for Prostaglandin E2 (PGE2) Biomarker Activity (AID 2283082).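 As to AC50: secreted prostaglandin E2 measured by ELISA in LPS-stimulated co-culture.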 Particulars: primary human HUVEC with PBMC; actives raise or lower the signal. Put shortly: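 Primary human endothelial cells and blood mononuclear cells, co-cultured with LPS, receive test chemical; PGE2 ELISA follows at 24 h, with SRB-stained parallel cultures flagging cytotoxicity.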

Read-out in assay [3]: Macrophage colony-stimulating factor (MCSF), CSF1 (gene 1435)
Put plainly: BSK_LPS_MCSF: BioMAP Diversity Plus: LPS Assay for Macrophage colony-stimulating factor (MCSF) Biomarker Activity (AID 2283083). The conditions noted are these: primary human HUVEC with PBMC; actives raise or lower the signal. Put shortly: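 Bidirectional fit versus DMSO of ELISA-measured M-CSF in co-cultured human umbilical vein endothelial cells and PBMC, sampled 24 h after dosing.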

Read-out in assay [4]: Tissue Factor, F3 (gene 2152)
Nature of the assay: BSK_LPS_TissueFactor: BioMAP Diversity Plus: LPS Assay for Tissue Factor Biomarker Activity (AID 2283084). The conditions noted are these: primary human HUVEC with PBMC; actives raise or lower the signal. Put shortly:
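Read-out: CD142 ELISA, 24 h. System: LPS-driven human endothelial/PBMC co-culture. Analysis: up- or down-signal fitted against DMSO.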

Read-out in assay [5]: Tumor necrosis factor (Homo sapiens) (UniProt P01375)
Nature of the assay: BSK_LPS_TNFa: BioMAP Diversity Plus: LPS Assay for Tumour Necrosis Factor alpha (TNFa) Biomarker Activity (AID 2283085). Particulars: primary human HUVEC with PBMC; actives raise or lower the signal. Put shortly: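 ELISA-based TNFa endpoint in a human endothelial–PBMC co-culture sampled 24 h post-exposure. Curves were fitted in both directions using DMSO as baseline of activity.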

Read-out in assay [6]: CD38, CD38 (gene 952)
Nature of the assay: BSK_SAg_CD38: BioMAP Diversity Plus: SAg Assay for CD38 Biomarker Activity (AID 2283087). Particulars: primary human HUVEC with PBMC; actives raise or lower the signal. Put shortly: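 Measures CD38 on a human endothelial/PBMC co-culture driven by SEB and TSST-1, 24 h after compound exposure, using ELISA with fluorescence detection; DMSO defines baseline for bidirectional curve fitting.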

Read-out in assay [7]: CD40, CD40 (gene 958)
Nature of the assay: BSK_SAg_CD40: BioMAP Diversity Plus: SAg Assay for CD40 Biomarker Activity (AID 2283088). Particulars: primary human HUVEC with PBMC; actives raise or lower the signal. Put shortly:
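Endpoint derived by fitting increases or decreases versus DMSO controls. CD40 is detected by fluorescence ELISA in a human vascular co-culture of endothelium and PBMC at 24 h.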

Read-out in assay [8]: CD69, CD69 (gene 969)
Nature of the assay: BSK_SAg_CD69: BioMAP Diversity Plus: SAg Assay for CD69 Biomarker Activity (AID 2283089).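 As to AC50: cell surface CD69 protein quantified by ELISA with fluorescence detection.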 The conditions noted are these: primary human HUVEC with PBMC; actives raise or lower the signal. Put shortly:
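Values derive from bidirectional fitting relative to DMSO vehicle. Cells: umbilical vein endothelium plus peripheral blood mononuclear cells, treated 24 h before fluorescent ELISA for CD69.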

Read-out in assay [9]: Monocyte Chemoattractant Protein-1 (MCP1), CCL2 (gene 6347)
Put plainly: BSK_SAg_MCP1: BioMAP Diversity Plus: SAg Assay for Monocyte Chemoattractant Protein-1 (MCP1) Biomarker Activity (AID 2283090). Particulars: primary human HUVEC with PBMC; actives raise or lower the signal. Put shortly: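 Values derive from bidirectional fitting of ELISA-measured MCP1 against DMSO controls. Readings were taken 24 h after dosing human vascular endothelial cells co-cultured with peripheral blood mononuclear cells under superantigen stimulation.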

Read-out in assay [10]: E-selectin (Homo sapiens) (UniProt P16581)
Put plainly: BSK_SAg_Eselectin: BioMAP Diversity Plus: SAg Assay for Eselectin Biomarker Activity (AID 2283091). The conditions noted are these: primary human HUVEC with PBMC; actives raise or lower the signal. Put shortly:
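Endpoint values derive from bidirectional fitting relative to DMSO, using ELISA-measured E-selectin in a human vascular co-culture (umbilical vein endothelium plus PBMC) sampled 24 h after dosing.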

Read-out in assay [11]: Monokine induced gamma interferon (MIG), CXCL9 (gene 4283)
Nature of the assay: BSK_SAg_MIG: BioMAP Diversity Plus: SAg Assay for Monokine induced gamma interferon (MIG) Biomarker Activity (AID 2283092). Particulars: primary human HUVEC with PBMC; actives raise or lower the signal. Put shortly: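 Values reflect bidirectional fitting of ELISA-measured MIG against DMSO vehicle, taken 24 h after dosing of a co-culture of human umbilical vein endothelial cells and peripheral blood mononuclear cells.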

Assay [12] is described as follows: BSK_SAg_PBMCCytotoxicity: PBMC Cytotoxicity Assessment in the BioMAP Diversity Plus: SAg Assay (AID 2283093).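 Also: PBMC viability measured as Alamar Blue reduction fluorescence at 546/580 nm; fitted both ways against DMSO so a hit may be loss or gain of signal.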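 As to AC50: PBMC superantigen activated with SEB plus TSST-1 one hour after compound addition.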 Particulars: primary human HUVEC with PBMC. Put shortly: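 Alamar Blue reduction (6 h, 546/580 nm) reports PBMC cytotoxicity after 90 h superantigen activation (SEB, TSST-1; 20 ng/mL final each) with 1 h compound pre-treatment. Gain or loss of signal fitted versus DMSO.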

Read-out in assay [13]: Interleukin-8 (IL8), CXCL8 (gene 3576)
Nature of the assay: BSK_SAg_IL8: BioMAP Diversity Plus: SAg Assay for Interleukin-8 (IL8) Biomarker Activity (AID 2283094). The conditions noted are these: primary human HUVEC with PBMC; actives raise or lower the signal. Put shortly:
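Primary human endothelial cells with PBMC, exposed 24 h; IL-8 determined by ELISA, analysed bidirectionally relative to DMSO.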

Assay [14] can be described thus: BSK_SAg_Proliferation: Cell Proliferation Assessment in the BioMAP Diversity Plus: SAg Assay (AID 2283095).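 Also: relative cell number as total protein by SRB absorbance in sub-confluent culture.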 The conditions noted are these: primary human HUVEC with PBMC. Put shortly: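 A human primary co-culture of umbilical vein endothelium and blood mononuclear cells receives compound; relative cell number is quantified at 96 h by SRB staining and 560 nm absorbance, with DMSO-referenced bidirectional curve fitting.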

Read-out in assay [15]: Vascular cell adhesion molecule 1 (VCAM1), VCAM1 (gene 7412)
Nature of the assay: BSK_LPS_VCAM1: BioMAP Diversity Plus: LPS Assay for Vascular cell adhesion molecule 1 (VCAM1) Biomarker Activity (AID 2283086). The conditions noted are these: primary human HUVEC with PBMC; actives raise or lower the signal. Put shortly:
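Measured by ELISA: VCAM-1 in LPS-activated HUVEC/PBMC co-cultures 24 h after treatment. Values reflect bidirectional fitting with DMSO as baseline.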

The target in assay [16] is human CYP2B6, CYP2B6 (gene 1555) (UniProt P20813). Put plainly: NVS_ADME_hCYP2B6: NovaScreen (NVS) CYP450-related Enzyme Activity (ADME) Assay for human CYP2B6 (AID 2283101; active = hit-call score of the fitted dose curve at least 0.9, where 1 is the maximum). Put shortly: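 Compounds were first screened in duplicate at 10 uM against recombinant enzyme, with the fluorescent product measured after 1 hour. Active compounds were retested over a concentration series. Loss of fluorescence versus acetonitrile control was scored as reduced enzyme activity.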

Assay [17] in a line: BSK_SAg_SRB: Viability Assessment in the BioMAP Diversity Plus: SAg Assay (AID 2283096).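 Also: cells read one day after compound addition; hits may be either gain or loss of signal compared with DMSO.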 Particulars: primary human HUVEC with PBMC. Put shortly:
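This overt-cytotoxicity endpoint quantifies protein in human endothelial/PBMC co-cultures at 24 h using SRB absorbance (560 nm) after trichloroacetic acid fixation. Values reflect signal change from the DMSO negative control, fitted bidirectionally.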

E-selectin (Homo sapiens), sequence (P16581 whole entry, looked up): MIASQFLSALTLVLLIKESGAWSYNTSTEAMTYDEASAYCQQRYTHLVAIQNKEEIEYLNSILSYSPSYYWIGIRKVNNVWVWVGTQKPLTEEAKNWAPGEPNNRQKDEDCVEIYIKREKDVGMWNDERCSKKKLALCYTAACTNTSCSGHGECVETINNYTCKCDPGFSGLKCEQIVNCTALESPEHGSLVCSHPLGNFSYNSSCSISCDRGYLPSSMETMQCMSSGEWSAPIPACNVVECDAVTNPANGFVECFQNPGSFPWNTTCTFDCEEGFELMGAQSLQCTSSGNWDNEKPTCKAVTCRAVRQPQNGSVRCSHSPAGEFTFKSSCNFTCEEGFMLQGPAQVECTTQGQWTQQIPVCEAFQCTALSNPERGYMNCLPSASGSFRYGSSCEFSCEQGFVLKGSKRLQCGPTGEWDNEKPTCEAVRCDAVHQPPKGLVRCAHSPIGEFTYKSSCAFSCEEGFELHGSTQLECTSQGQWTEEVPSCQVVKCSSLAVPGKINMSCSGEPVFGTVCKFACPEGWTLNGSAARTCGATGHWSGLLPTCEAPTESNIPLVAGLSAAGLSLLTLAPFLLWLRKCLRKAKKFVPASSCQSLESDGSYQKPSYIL
Tumor necrosis factor (Homo sapiens), sequence (P01375 whole entry, looked up): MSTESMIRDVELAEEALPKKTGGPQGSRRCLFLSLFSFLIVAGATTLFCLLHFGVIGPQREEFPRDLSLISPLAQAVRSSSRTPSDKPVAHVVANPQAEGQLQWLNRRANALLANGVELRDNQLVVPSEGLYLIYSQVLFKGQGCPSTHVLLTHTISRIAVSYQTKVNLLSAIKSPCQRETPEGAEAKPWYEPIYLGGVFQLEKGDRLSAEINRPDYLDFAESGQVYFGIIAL
human CYP2B6, CYP2B6 (gene 1555), sequence (P20813 whole entry, looked up): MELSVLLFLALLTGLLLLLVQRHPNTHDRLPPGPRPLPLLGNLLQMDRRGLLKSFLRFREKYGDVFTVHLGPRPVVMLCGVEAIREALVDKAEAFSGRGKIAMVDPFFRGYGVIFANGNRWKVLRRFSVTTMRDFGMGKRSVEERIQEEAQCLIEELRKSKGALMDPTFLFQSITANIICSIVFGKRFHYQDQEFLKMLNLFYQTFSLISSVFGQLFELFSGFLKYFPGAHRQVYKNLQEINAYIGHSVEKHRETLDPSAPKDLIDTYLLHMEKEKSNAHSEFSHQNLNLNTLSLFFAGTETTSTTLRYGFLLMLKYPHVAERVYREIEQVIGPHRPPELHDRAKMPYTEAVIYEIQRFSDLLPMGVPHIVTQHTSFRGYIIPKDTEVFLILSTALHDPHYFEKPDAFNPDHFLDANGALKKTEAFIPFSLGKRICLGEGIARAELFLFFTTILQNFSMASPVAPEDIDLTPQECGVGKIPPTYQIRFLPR

In general, AC50 refers to the concentration giving half of the maximal activity seen. For the compound `O=S(=O)(C(Cl)(Cl)Cl)C(Cl)(Cl)Cl`, the AC50 was 4.15 µM (active) in [1]; 1.83 µM (active) in [3]; 3.21 µM (active) in assay [4]; 2.64 µM (active) in assay [6]; 2.74 µM (active) in assay [7]; 3.57 µM (active) in assay [8]. Besides, the AC50 is 4.17 µM (active) in [9]; 3.13 µM (active) in assay [10]; 7.79 µM (active) in assay [11]; 2.3 µM (active) in assay [12]; 1.79 µM (active) in assay [13]; 0.798 µM (active) in assay [14]. For the same compound, the result in assay [2] and in assay [5] was inactive.

`CC(C)(C)c1ccccc1O`: the concentration at half-maximal activity (AC50) in assay [1] was 3.18 µM (active). Also, the outcome in assay [2], in [3], in [4], in assay [5], in [15] and in assay [6] was inactive. For the same compound, the result in assay [7], in assay [8], in assay [9], in assay [10], in [11] and in [12] was inactive. Further, the outcome in [14] and in assay [16] was inactive.

As to `Nc1ccc(N)cc1`, the result in [1], in [2], in assay [3], in assay [5], in assay [15] and in [6] was inactive. The result in assay [7], in assay [8], in [9], in [10], in assay [11] and in assay [12] was inactive. Moreover, the outcome in assay [13], in [14] and in assay [17] was inactive. For the same compound, the AC50 in assay [4] is 5.53 µM (active).

For `CC(C)O.CC(C)O.OCCN(CCO)CCO.OCCN(CCO)CCO.[Ti]`, the result in assay [1], in assay [2], in assay [3], in assay [5], in [15] and in [6] was inactive. Further, the outcome in assay [7], in assay [8], in assay [9], in assay [10], in assay [11] and in [12] was inactive. Further, the result in [13] and in [14] was inactive. For the same compound, in assay [4], the AC50 is 1.38 µM (active).

`CCOP(=S)(OCC)SCS(=O)(=O)C(C)(C)C`: the outcome in assay [1], in assay [2], in [3], in assay [4], in assay [5] and in assay [15] was inactive. The result in [6], in assay [7], in assay [8], in assay [9], in [10] and in assay [11] was inactive. Further, the result in assay [12], in [13], in assay [14] and in [17] was inactive.

As for `CCOC(=O)CCN(SN(C)C(=O)Oc1cccc2c1OC(C)(C)C2)C(C)C`, the outcome in [1], in [2], in assay [3], in assay [4], in assay [5] and in [17] was inactive. The AC50 in [15] is 20 µM (active); in assay [6], 30 µM (active); in assay [7], 29.6 µM (active); in assay [8] it was 29.3 µM (active); in [9] it was 32 µM (active); in assay [10], 27.7 µM (active). In addition, the values for the AC50 in assay [11], in [12] and in [14] were 35.4 µM (active), 26 µM (active) and 23.1 µM (active), respectively.

Consider `Cc1cc(C(C)(C)c2ccc(O)c(C)c2)ccc1O`, for which the outcome in assay [1], in [4], in assay [5], in [15] and in assay [11] was inactive. In addition, the AC50 in assay [2] is 4.51 µM (active); in assay [3], 15.1 µM (active); in [6], 14.7 µM (active); in assay [7] it was 15.4 µM (active); in assay [8], 15.4 µM (active); in assay [9], 15.9 µM (active). Besides, the values for the AC50 in [10], in assay [12] and in assay [14] were 14.8 µM (active), 15.7 µM (active) and 18.2 µM (active), respectively.
